Assay results as given in PubChem BioAssay AID887 (National Center for Advancing Translational Sciences (NCATS), 2007).
“And” between values parts separate entries of the source, which are not always exact repeats. Equal values may be shown once. In all, about 74,000 compounds went through this assay and about 1,100 (1.5%) were called active. Roughly 5% stayed inconclusive and do not appear here. This is one part of a sample in which actives are shown more often than they occur. Values without a mark were called inactive. Calls follow the shape of the dose curve; as a rule, active = well fitted inhibition curve with a large enough effect; inconclusive = small, poorly fitted or top-dose-only effect; inactive = no such curve, though single readings can be large or run the other way.

Molecular target: Polyunsaturated fatty acid lipoxygenase ALOX15 (Homo sapiens) (UniProt P16050)
Assay: qHTS Assay for Inhibitors of 15-hLO (15-human lipoxygenase); also: nearly all actives have a fitted effect of over 55% in size
Settings: purified 15hLO-1, xylenol orange hydroperoxide absorbance; series mostly up to 57.1 µM; activity change, negative = inhibition: at the top concentration
Description: Assay Overview: NIH Molecular Libraries Screening Centers Network [MLSCN] NIH Chemical Genomics Center [NCGC] MLSCN Grant: MH081283-01A1 PI Name: Holman, T.R., University of California, Santa Cruz Human lipoxygenase 15hLO-1 is a member of the closely related lipoxygenase family of enzymes which catalyze the site-specific oxidation of arachidonic acid to various hormone precursor molecules and as such is a candidate for drug development in a variety of disease areas, such as cancer and inflammation. Inhibition of 15hLO-1 activity was screened by utilizing arachidonic acid as a substrate. The extent of hydroperoxide product formation was measured by a secondary chromogenic reaction in which xylenol orange (XO, Sigma-Aldrich, cat. number 39,818-7) reacts with the ferric ions produced from the reaction between the hydroperoxide and ferrous ions. The Fe(III)-XO complex is characterized with red-shifted absorbance at 560 nm. A purified preparation of human 15hLO-1 was supplied by Professor Ted Holman, University of California, Santa Cruz.
Assay Protocol: Buffer: 25 mM Hepes pH 7.5, 0.01% Triton X-100. Reagents/Controls: Buffer in columns 3 and 4 as negative control (no enzyme). Substrate solution: 50 uM arachidonic acid (Sigma-Aldrich, St. Louis, MO) final concentration dispensed throughout the plate. Enzyme: 40 nM 15hLO-1 final concentration in columns 1, 2, 5-48. Column 1 is neutral (100% activity). Column 2 contained pin-transferred titration of NDGA (nordihidroguaiaretic acid, Sigma-Aldrich, N 5023, top concentration 10 mM in DMSO, then 1:2 dilution in duplicate). (Dilution factor: 23 nL into 4 uL.) Chromogenic detection reagent (divalent iron/xylenol orange, Fe-XO): 200 uM xylenol orange plus 300 uM ferrous ammonium sulfate prepared freshly in 50 mM sulfuric acid. Assay Steps: Three uL of enzyme were dispensed to 1536-well Greiner black clear bottom plates. Compounds and controls (23 nL) were transferred via Kalypsys PinTool. The plates were incubated for 15 min at room temperature, and then 1 uL of substrate solution was added to start the reaction. After room temperature incubation for 6 minutes, 4 uL of Fe-XO solution was added to each well followed by a short spin (1000 rpm, 15 sec) and the plates were then incubated for 30 min. The absorbance at 405 and 573 nm were measured using ViewLux (Perkin-Elmer) High-throughput CCD imager and absorbance protocol settings. The 573-to-405 absorbance ratio was used to compute reaction progress.
% is scaled to controls: 0 for no effect and ±100 for the full control effect; potency is read from the fitted curve at half-maximal effect.

Polyunsaturated fatty acid lipoxygenase ALOX15 (Homo sapiens), sequence (P16050 whole entry, looked up): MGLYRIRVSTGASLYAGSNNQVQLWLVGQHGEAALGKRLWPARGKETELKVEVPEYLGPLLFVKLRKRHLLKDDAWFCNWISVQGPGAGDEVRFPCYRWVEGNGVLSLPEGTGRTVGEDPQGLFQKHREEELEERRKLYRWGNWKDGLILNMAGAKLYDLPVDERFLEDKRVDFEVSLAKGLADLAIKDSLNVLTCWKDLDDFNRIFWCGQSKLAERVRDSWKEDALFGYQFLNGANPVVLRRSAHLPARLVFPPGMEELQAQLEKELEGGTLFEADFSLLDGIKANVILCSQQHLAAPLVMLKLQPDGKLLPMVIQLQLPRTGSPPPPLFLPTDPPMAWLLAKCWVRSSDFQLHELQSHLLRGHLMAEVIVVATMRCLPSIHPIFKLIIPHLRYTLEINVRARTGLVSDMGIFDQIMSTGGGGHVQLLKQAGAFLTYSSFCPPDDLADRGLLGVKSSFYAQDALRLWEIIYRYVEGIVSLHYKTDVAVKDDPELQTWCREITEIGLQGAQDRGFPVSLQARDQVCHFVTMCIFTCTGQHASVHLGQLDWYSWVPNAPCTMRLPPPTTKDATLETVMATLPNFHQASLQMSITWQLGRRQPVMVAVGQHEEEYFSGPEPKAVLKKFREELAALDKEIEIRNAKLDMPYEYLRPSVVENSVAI

Structure (SMILES) | activity change, negative = inhibition | Potency
COC(=O)C1=C(C)N(Cc2ccccc2)C2=C3C(=O)N(c4ccccc4)C(=O)C3[C@@](O)(C(=O)OC)C(=O)N2C1c1ccccc1 (some centres not stated) | 4.96% [at 11.4 µM] and 4.92% [at 11.4 µM] | –
COC(=O)CC1C(C)(C)C(OC(C)=O)C2CC3=C4CC(=O)OC(c5ccoc5)[C@]4(C)CCC3[C@@]1(C)C2=O (some centres not stated) | 6.69% | –
Oc1cc(O)c2c(c1)OC(c1ccc(O)c(O)c1)C(O)C2 (configuration not stated) | – | 12.6 µM (active)
CCCS(=O)(=O)C(=C1Nc2ccccc2N1)S(=O)(=O)CCC | 15.7% | –
Oc1ccc2c(c1)OCC1c3cc4c(cc3OC21)OCO4 (configuration not stated) | -10.2% | –
COCCCNC(=O)CSc1nc2ccc(N3CCOCC3)cc2c(=O)n1CCc1ccccc1 | -12% | –
Cc1cccc(-n2c(N)c(C(=O)N3CCN(C)CC3)sc2=S)c1 | -25.1% | –
CCCN(C/C=C\I)[C@@H]1CCc2cccc(O)c2C1 | 1.31% [at 25.6 µM] | –
CN1CCCC1CCO[C@@](C)(c1ccccc1)c1ccc(Cl)cc1 (some centres not stated) | -10.4% | –
Nc1nc2[nH]c(=O)c(=O)[nH]c2c(=O)[nH]1 | 0.107% | –
C#CCC(C(=O)OC)(C(=O)OC)C(C[N+](=O)[O-])c1ccccc1 (configuration not stated) | -3.59% [at 11.4 µM] | –
CC(C)CCNc1nc(N2CCCC2)c2c(c1C#N)CCN(C)C2 | -17.6% | –
CC1(C)OC2CC3C4CCC5=CC(=O)CCC5(C)C4(F)C(O)CC3(C)[C@]2(C(=O)CCl)O1 (some centres not stated) | 3.58% | –
Cc1ccc(C)c(NC(=O)CSc2nnc(Cc3cccn3C)n2-c2ccc(F)cc2)c1 | -17.4% | –
COc1ccc(OC)c(Nc2nc(-c3ccc(O)c(O)c3)cs2)c1 | – | 0.126 µM (active)
CCCCC(=O)Nc1ccc2c(c1)OCCO2 | inactive | –
CN1CC(=O)N=C1N | -6.95% | –
CS(=O)(=O)N1CCC2(CC1)CN(Cc1ccccc1)C2 | 3.03% | –
C=CCn1c(SCC(=O)Nc2nc3ccccc3s2)nnc1-c1ccccc1O | – | 25.1 µM (active)
Oc1c(Cl)cc(Cl)c(Cl)c1Cc1c(O)c(Cl)cc(Cl)c1Cl | – | 5.01 µM (active)
COCCCNC(=O)c1c(F)c(F)c(F)c(F)c1F | 0.932% | –
C=C(C)C1CC=C(C)C(O)C1 (configuration not stated) | -3.82% | –
CC1(C)C=CC(=O)[C@]2(C)C1CC(=O)[C@]1(C)C2CC[C@@]2(C)C(c3ccoc3)OC(=O)C3OC321 (some centres not stated) | -3.65% | –
COc1ccc(CC(=O)Nc2ccc(-c3nnc(-c4ccccc4)o3)cc2)cc1 | -7.27% | –

Structure (SMILES) | activity change, negative = inhibition | Potency
O=C1C[C@@H](O)[C@@H](O)[C@H]2[C@@H]3C(=O)N(Cc4ccc5c(c4)OCO5)C(=O)[C@@H]3CC[C@H]12 | 6.76% [at 11.4 µM] and -0.286% [at 11.4 µM] | –
Cc1ccnc(-n2sc3ccccc3c2=O)n1 | – | 20 µM (active)
CCN(CC)c1ccc2oc(=O)c(C)nc2c1 | – | 25.1 µM (active)
C/C(O)=C\c1nc(=O)c2c(C)cc(C)nc2n1-c1ccccc1 | 0.435% | –
C/C(CCN1CCc2nc(-c3ccccc3)c(-c3ccccc3)cc2C1)=N\O[C@@H](C)c1cn([C@@H]2COC[C@@H]2O)nn1 | 0.588% [at 11.4 µM] | –
CCC(C(=O)NC1CCCC1)N(C(=O)c1snc(C(N)=O)c1N)c1ccc2c(c1)OCCO2 (configuration not stated) | – | 25.1 µM (active)
Cc1cc(C(=O)O)ccc1[N+](=O)[O-] | -12.9% | –
CC1C(O)CC2C(C(=O)O)=CO[C@@H](O[C@H]3OC(CO)C(O)C(O)C3O)C21 (some centres not stated) | 9% | –
Cc1ccc(C(C(=O)NC2CCCCC2)N(C(=O)c2csnn2)C2CC2)o1 (configuration not stated) | 3.9% | –
CC(C)Cn1c(CCC(=O)O)ccc1-c1cccs1 | -18.8% | –
CCOC(=O)Cn1c(N)c(C(=O)OC)sc1=S | -20.2% | –
COc1ccc(Oc2ncc3nc(C)c(=O)n(-c4ccccc4)c3n2)cc1 | -0.0242% | –
COC(=O)[C@@H]1CC[C@H](C)[C@@H](c2ccc(C)cc2)N1C(=O)c1ccc(/C=N\OC[C@@H](O)COCc2ccco2)cc1 | -2.65% [at 11.4 µM] | –
CO/N=C\[C@@H](C)[C@H](OCc1ccccc1)C(C)C | 6.43% [at 11.4 µM] | –
O=C(Nn1cnc2ccccc2c1=O)c1ccc(F)cc1Cl | 3.47% | –
O=C(c1ccco1)N1CCC2(CC1)CCN(c1ncccn1)CC2 | 9.21% | –
CC(C)NC(=O)N1CCC2(CC1)CCN(C(=O)c1cccn1C)CC2 | 6.39% | –
CCOc1ccc2nc(N3CCCN(C(=O)Nc4ccccc4C)CC3)c(C#N)cc2c1 | -9.41% | –
COC(=O)c1ccc2c(=O)n(CC3CCCO3)c(=S)[nH]c2c1 (configuration not stated) | -3.04% | –
COC(=O)Cc1csc(Nc2c(C)n(C)n(-c3ccccc3)c2=O)n1 | 6.76% | –
C=C[C@](C)(O)CCC1C(=C)CCC2[C@@](C)(CO)CCC[C@@]12C (some centres not stated) | -22.8% | –
CC1CC[C@@]23CCC4(C)[C@@]5(C)CCC6C(C)(C)C(O)CC[C@@]6(C)C5C=C[C@@]4(OC2=O)C3C1C (some centres not stated) | -8.3% | –
COc1c2c(cc3occ(-c4ccc5c(c4)OCO5)c(=O)c13)OC(C)(C)C=C2 | 0.261% | –
